According to PubChem BioAssay:
Calls of active or inactive are those of the source. Unless noted, how the calls were made is not given here.

Tests used:
[1] = system: XIP peptide (Xip251-270) binding; experiment: small-molecule binders of XIP peptide, primary screen, biochemical, small-molecule microarray, fluorescence 635/667 nm, 0.1 µg/mL protein (AID 1182); conditions: fluorescent protein binding, 635 nm, higher = more signal, called active from +8 up or from −8 down
XIP peptide (Xip251-270) = experiment: small-molecule binders of XIP peptide, primary screen, biochemical, small-molecule microarray, fluorescence 635/667 nm, 0.5 µg/mL protein (AID 1183); conditions: small-molecule microarray binding, fluorescence 635 nm; higher = more signal
[2] = Plasmodium falciparum growth inhibition, primary screen, strain 3D7, DAPI fluorescence, 100 nL (AID 1184);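 further: parasites grown inside human red blood cells in medium with human serum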; conditions: P. falciparum 3D7 growth, 3 d, higher = more signal
[3] = target: Homeobox protein Hox-A13 (Mus musculus) (UniProt Q62424); experiment: inhibitors of HoxA13-DNA binding, primary screen, biochemical, fluorescence polarization, labeled oligonucleotide (AID 1185); conditions: 15 min, higher = more signal, called active from +8 up or from −8 down
Homeobox protein Hox-A13 (Mus musculus), sequence (Q62424 whole entry, looked up): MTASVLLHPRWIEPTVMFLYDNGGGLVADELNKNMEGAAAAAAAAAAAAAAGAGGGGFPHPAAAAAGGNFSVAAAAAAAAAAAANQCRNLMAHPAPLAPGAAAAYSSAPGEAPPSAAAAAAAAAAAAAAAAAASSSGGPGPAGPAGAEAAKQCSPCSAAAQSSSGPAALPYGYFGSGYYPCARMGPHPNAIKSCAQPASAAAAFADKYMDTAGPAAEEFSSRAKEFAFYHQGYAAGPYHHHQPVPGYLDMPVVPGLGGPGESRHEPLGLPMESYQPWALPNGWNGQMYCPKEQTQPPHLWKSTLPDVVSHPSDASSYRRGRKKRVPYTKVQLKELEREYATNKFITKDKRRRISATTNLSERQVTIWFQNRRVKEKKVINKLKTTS

[4] = inhibitors of hydroxyurea-induced Chk1 phosphorylation, primary screen, imaging, HeLa, phospho-Chk1 antibody, percent positive cells (AID 1186); conditions: hydroxyurea-induced phospho-Chk1 immunofluorescence imaging, higher = more signal
[5] = inhibitors of hydroxyurea-induced Chk1 phosphorylation, primary screen, imaging, HeLa, phospho-Chk1 nuclear intensity (AID 1187); conditions: hydroxyurea-induced phospho-Chk1 immunofluorescence imaging, higher = more signal

In the case of `C=CC[C@]1(C(=O)NCc2ccccc2)COC(c2ccc(OCCCO)cc2)=N1`, the composite z-score [1] is reported as -0.398 (inactive), the composite z-score (XIP peptide (Xip251-270)) is reported as 0.779 and the z-score [2] is reported as -0.823. The z-score [3] was -4.86 (inactive), the z-score [4] was -0.059 (inactive) and the z-score [5] was -0.0405 (inactive).

For `O=C1c2ccccc2[C@@]2(Cc3ccccc3N(Cc3ccccc3)C2=O)[C@H](c2ccc(CO)cc2)N1Cc1ccccc1`, the composite z-score [1] was -0.348 (inactive), the composite z-score (XIP peptide (Xip251-270)) was -0.283 and the z-score [2] was 1.37. The z-score [3] was -0.928 (inactive), the z-score [4] was 0.306 (inactive) and the z-score [5] was 0.435 (inactive).

In the case of `CC(C)C[C@@H]1NC(=O)[C@H]2C[C@@H](C(=O)NCCCCCNC(=O)CS)[C@@H](c3ccc(O)cc3)N2C1=O`, the composite z-score [1] is reported as 0.563 (inactive), the composite z-score (XIP peptide (Xip251-270)) is reported as 0.692 and the z-score [2] is reported as -0.92. For the same molecule, the z-score [3] was -3.85 (inactive), the z-score [4] was -0.37 (inactive) and the z-score [5] was -0.291 (inactive).

With `CC(C)c1ccc(NN2C(C(O)C(C)C)C=CC3C(=O)N(c4ccccc4)C(=O)C32)cc1` (configuration not stated) the composite z-score [1] was 1.49 (inactive), the composite z-score (XIP peptide (Xip251-270)) was 0.778 and the z-score [2] was -0.63. For the same molecule, the z-score [3] was -1.26 (inactive), the z-score [4] was -0.172 (inactive) and the z-score [5] was -0.0386 (inactive).

In the case of `COc1ccc(CCNC(=O)[C@@]2(C)c3ccccc3C(=O)N(Cc3cc(C(F)(F)F)cc(C(F)(F)F)c3)[C@H]2c2ccc(CO)cc2)cc1`, the composite z-score [1] is reported as 0.517 (inactive), the composite z-score (XIP peptide (Xip251-270)) is reported as 0.702 and the z-score [2] is reported as -1.88. For the same molecule, the z-score [3] was -2.88 (inactive), the z-score [4] was -0.0741 (inactive) and the z-score [5] was 0.364 (inactive).

For `C=CCNC(=O)[C@H]1[C@@H]2C(=O)O[C@@H](c3ccccc3)[C@@H](c3ccccc3)N2[C@@H](c2ccccc2OCCO)[C@]12C(=O)N(C(=O)OCCOC)c1ccccc12`, the composite z-score [1] was 0.346 (inactive), the composite z-score (XIP peptide (Xip251-270)) was 0.814 and the z-score [2] was -1.68. For the same molecule, the z-score [3] was -4.77 (inactive), the z-score [4] was 0.0539 (inactive) and the z-score [5] was 0.109 (inactive).

In the case of `CC(c1ccccc1)C(O)C1C=CC2C(=O)N(c3ccccc3)C(=O)C2N1Nc1ccc(C#N)cc1` (configuration not stated), the composite z-score [1] is reported as 0.235 (inactive), the composite z-score (XIP peptide (Xip251-270)) is reported as 0.784 and the z-score [2] is reported as 0.526. For the same molecule, the z-score [3] was -1.21 (inactive), the z-score [4] was -0.325 (inactive) and the z-score [5] was 0.313 (inactive).

In the case of `C=CCC(OC(C)=O)[C@@H]1[C@@H](N(Cc2ccc(-c3cccc(C(F)(F)F)c3)o2)C(=O)Cc2ccc(F)cc2)c2cc(OCCCO)ccc2N1C(=O)c1ccc2ccccc2n1` (some centres not stated), the composite z-score [1] is reported as -0.384 (inactive), the composite z-score (XIP peptide (Xip251-270)) is reported as -0.904 and the z-score [2] is reported as 0.587. For the same molecule, the z-score [3] was -2.08 (inactive), the z-score [4] was 0.918 (inactive) and the z-score [5] was 0.64 (inactive).

For `C=C(COC)/C(=C/C[C@@H](OC(C)=O)c1ccccc1OCCO)c1cc(C(=O)OC)ccc1OC`, the composite z-score [1] was -0.0801 (inactive), the composite z-score (XIP peptide (Xip251-270)) was 0.587 and the z-score [2] was -2.76. For the same molecule, the z-score [3] was -4.47 (inactive), the z-score [4] was -0.503 (inactive) and the z-score [5] was 0.169 (inactive).

For `COc1cccc(C[C@H]2C[C@@H](CO[Si](C(C)C)(C(C)C)C(C)C)N3C(=O)[C@@]4(C(C)=O)O[C@@]23[C@@H]2C(=O)N(C)C(=O)[C@@H]24)c1`, the composite z-score [1] was 0.234 (inactive), the composite z-score (XIP peptide (Xip251-270)) was 0.61 and the z-score [2] was -1.75. The z-score [3] was -3.39 (inactive), the z-score [4] was -0.365 (inactive) and the z-score [5] was -0.482 (inactive).

With `C=CCC(OC(C)=O)[C@@H]1[C@@H](N(Cc2cccc3ccccc23)C(=O)c2cccc3ccccc23)c2cc(OCCCO)ccc2N1C(=O)Cc1ccc2ccccc2c1` (some centres not stated) the composite z-score [1] was 0.457 (inactive), the composite z-score (XIP peptide (Xip251-270)) was -0.716 and the z-score [2] was -1.35. The z-score [3] was -2.12 (inactive), the z-score [4] was 0.233 (inactive) and the z-score [5] was 0.42 (inactive).

In the case of `NC(=O)N1C(=O)C2C(C1=O)C1C=C(CCCO)C2C(c2ccc(CN3CCCC3)cc2)N1Cc1cccc(OC(F)(F)F)c1` (configuration not stated), the composite z-score [1] is reported as 0.106 (inactive), the composite z-score (XIP peptide (Xip251-270)) is reported as -0.133 and the z-score [2] is reported as -2.28. For the same molecule, the z-score [3] was -7.26 (inactive), the z-score [4] was 0.0295 (inactive) and the z-score [5] was 0.298 (inactive).

In the case of `COC(=O)[C@]1(CO)N=C(c2ccc(OCCCO)cc2)O[C@@H]1c1ccccc1CN=[N+]=[N-]`, the composite z-score [1] is reported as 0.495 (inactive), the composite z-score (XIP peptide (Xip251-270)) is reported as -0.116 and the z-score [2] is reported as -0.217. For the same molecule, the z-score [3] was -5 (inactive), the z-score [4] was -0.33 (inactive) and the z-score [5] was -0.658 (inactive).

For `COC(=O)[C@@]1(CCS(=O)(=O)c2ccccc2)N=C(c2ccc(OCCCO)cc2)O[C@H]1c1ccccc1N=[N+]=[N-]`, the composite z-score [1] was 1.61 (inactive), the composite z-score (XIP peptide (Xip251-270)) was 0.79 and the z-score [2] was -1.98. The z-score [3] was -3.19 (inactive), the z-score [4] was -0.305 (inactive) and the z-score [5] was -0.0592 (inactive).

In the case of `COc1ccc([Si](C)(C)[C@H]2[C@H](CCO)O[C@@]3(C(=O)N(Cc4ccccc4)c4ccc(N(C=O)c5ccccc5)cc43)[C@@H]2C)cc1`, the composite z-score [1] is reported as 0.572 (inactive), the composite z-score (XIP peptide (Xip251-270)) is reported as 0.571 and the z-score [2] is reported as -2.74. For the same molecule, the z-score [3] was -0.799 (inactive), the z-score [4] was 1.75 (inactive) and the z-score [5] was 1.49 (inactive).

In the case of `CCCCC(=C=CC[C@@H](O)c1ccc(OCCO)cc1)C[C@@H](O)c1ccccn1`, the composite z-score [1] is reported as 0.0856 (inactive), the composite z-score (XIP peptide (Xip251-270)) is reported as -0.24 and the z-score [2] is reported as -0.979. For the same molecule, the z-score [3] was -5.87 (inactive), the z-score [4] was 0.784 (inactive) and the z-score [5] was 0.744 (inactive).

With `C[C@]1(C(=O)NCC(F)(F)F)c2ccccc2C(=O)N(Cc2ccc(OC(F)(F)F)cc2)[C@H]1c1ccc(CO)cc1` the composite z-score [1] was 0.102 (inactive), the composite z-score (XIP peptide (Xip251-270)) was 0.564 and the z-score [2] was -0.231. For the same molecule, the z-score [3] was -3.96 (inactive), the z-score [4] was 0.01 (inactive) and the z-score [5] was -0.125 (inactive).
